Several values for one entry are separate records, joined by “and”; a condition that tells them apart may be missing. Equal entries are not always repeated. Results filed as inconclusive are left out. Some compounds were tested as several samples or in several runs, with calls that do not always agree. Activity calls are given as the source filed them. Rule for the calls: active = hit-call score of the fitted dose curve at least 0.9, where 1 is the maximum; inconclusive = response in the unintended direction; inactive = score below 0.9.

Assay [1] can be described thus: TOX21_p53_BLA_p2_viability: Viability Assessment in the Tox21 HCT-116 p53 Agonism Beta-lactamase Assay, Phase 2 (AID 2283591).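 Note: compound exposure lasted 16 h at 37 °C; actives lower the ATP signal meaning cytotoxicity.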 The method in brief: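 Cytotoxicity readout: CellTiter-Glo ATP luminescence, 30 min at room temperature, after the beta-lactamase read. Cells were HCT116 exposed 16 h at 37C to compounds pin-transferred at 217-fold dilution from DMSO stocks.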

The target of assay [2] is Cellular tumor antigen p53 (Homo sapiens) (UniProt P04637). The experiment in a line: TOX21_p53_BLA_p2_ratio: Tox21 HCT-116 p53 Agonism Beta-lactamase Assay, Ratio, Phase 2 (AID 2283592). The method in brief:
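Read-out is the blue/green (460/530 nm, 405 nm excitation) ratio after 2 h CCF4-AM loading, fitted as gain versus DMSO. Compounds, pinned at 217-fold dilution from DMSO stocks, stayed 16 h on HCT-116 beta-lactamase reporter cells seeded 5 h earlier.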

Assay [3] can be described thus: TOX21_p53_BLA_p3_viability: Viability Assessment in the Tox21 HCT-116 p53 Agonism Beta-lactamase Assay, Phase 3 (AID 2283593).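 Note: cells exposed to compound for 16 h before reading.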 In short, it runs like this:
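Cellular ATP was quantified by CellTiter-Glo luminescence, read after 30 min at room temperature. Beforehand, HCT116 cells (4000/well) received compound 5 h post-seeding, 217-fold diluted from DMSO, then incubated 16 h at 37C.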

Assay [4] addresses Cellular tumor antigen p53 (Homo sapiens) (UniProt P04637). The experiment in a line: TOX21_p53_BLA_p3_ratio: Tox21 HCT-116 p53 Agonism Beta-lactamase Assay, Ratio, Phase 3 (AID 2283596). The method in brief:
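Cells were seeded at 4000/well, rested 5 h at 37C, then dosed with DMSO compound solutions (217-fold dilution) for 16 h. CCF4-AM substrate was loaded for 2 h at room temperature, and the 460/530 nm emission ratio was fitted for gain of signal versus DMSO.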

Assay [5] can be described thus: TOX21_p53_BLA_p4_viability: Viability Assessment in the Tox21 HCT-116 p53 Agonism Beta-lactamase Assay, Phase 4 (AID 2283597).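 Note: hits lower the luminescence signal meaning cytotoxicity.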 The method in brief:
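Cytotoxicity as reduced cellular ATP (CellTiter-Glo luminescence, 30 min room temperature), measured in the same wells following the CCF4 FRET p53 reading. Human HCT-116 cells received compounds in DMSO (217-fold dilution) for 16 h.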

Assay [6] deals with Cellular tumor antigen p53 (Homo sapiens) (UniProt P04637). As to the kind of experiment: TOX21_p53_BLA_p5_ratio: Tox21 HCT-116 p53 Agonism Beta-lactamase Assay, Ratio, Phase 5 (AID 2283599). In short, it runs like this: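 Beta-lactamase reporter ratio (blue 460 nm over green 530 nm, 405 nm excitation) after 2 h CCF4-AM loading, in HCT-116 cells exposed 16 h at 37 C to compounds pinned at 217-fold dilution. Increases relative to DMSO baseline scored.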

A short description of assay [7]: TOX21_p53_BLA_p5_viability: Viability Assessment in the Tox21 HCT-116 p53 Agonism Beta-lactamase Assay, Phase 5 (AID 2283600). In short, it runs like this: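 Viability came from CellTiter-Glo ATP luminescence, read after 30 min at room temperature. Before this, HCT-116 p53-bla cells (4000/well) had 16 hours of compound exposure at 37C, with DMSO stocks diluted 217-fold on transfer.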

Assay [8] concerns the target Cellular tumor antigen p53 (Homo sapiens) (UniProt P04637). As to the kind of experiment: TOX21_p53_BLA_p4_ratio: Tox21 HCT-116 p53 Agonism Beta-lactamase Assay, Ratio, Phase 4 (AID 2283601). The method in brief:
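Signal is the blue/green (460nm/530nm) ratio of cleaved versus uncleaved CCF4-AM substrate, read after 2 h substrate loading. Cells were HCT116 carrying the p53-responsive beta-lactamase reporter, dosed 16 h at 37C, 5% CO2; CellTiter-Glo measured in parallel.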

Assay [9] is described as follows: ACEA_AR_agonist_AUC_viability: ACEA Biosciences xCELLigence Real-Time Cell Analysis on Androgen Receptor Agonism for Viability (AID 2283775). The method in brief: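 Viability endpoint from xCELLigence impedance in 22Rv1 prostate cells at 80 h. Eight-point series, 100 uM maximum final.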

Sequence of Cellular tumor antigen p53 (Homo sapiens) (P04637 whole entry, looked up): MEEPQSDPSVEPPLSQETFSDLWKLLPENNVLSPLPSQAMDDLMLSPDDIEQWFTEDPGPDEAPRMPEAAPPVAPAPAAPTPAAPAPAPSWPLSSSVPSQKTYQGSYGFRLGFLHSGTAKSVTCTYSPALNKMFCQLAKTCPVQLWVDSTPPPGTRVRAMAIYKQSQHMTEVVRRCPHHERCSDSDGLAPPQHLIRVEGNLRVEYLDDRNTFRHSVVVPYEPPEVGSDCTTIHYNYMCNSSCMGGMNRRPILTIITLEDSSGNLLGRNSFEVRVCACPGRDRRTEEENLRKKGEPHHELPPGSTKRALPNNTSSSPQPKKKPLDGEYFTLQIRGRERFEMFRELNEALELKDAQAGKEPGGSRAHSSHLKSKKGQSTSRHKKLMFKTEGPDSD

The AC50 is the concentration giving half of the maximal activity seen. As for `Nc1ncn([C@@H]2O[C@H](CO)[C@@H](O)[C@H]2O)c(=O)n1`, the result in assay [1], in assay [2], in assay [3], in assay [4] and in [7] was inactive. The AC50 in assay [2] was 1.06 µM (active); in assay [4], 13.4 µM (active); in [5], 1.15 µM (active) and 514 nM (active); in assay [6], 3.88 µM (active) and 6.69 µM (active); in assay [8], 13.6 µM (active) and 6.66 µM (active).

Take `CC(C)c1ccc2c(C(C)C)cc(C(C)C)c(S(=O)(=O)O)c2c1`: the compound was classed as inactive in [1], in assay [2], in assay [3], in assay [4], in assay [6] and in assay [7]. Also, the outcome in assay [8] and in assay [9] was inactive. Moreover, the AC50 in [5] is 89.7 µM (active).

Turning to `O=C1OC(=O)c2cc(Oc3ccc4c(c3)C(=O)OC4=O)ccc21`, the call in [1], in assay [2], in assay [3], in assay [4], in [7] and in assay [8] was inactive.

In the case of `Cc1cccc(C(=O)O)c1`, the call in assay [1], in assay [2], in assay [3], in assay [4], in assay [5] and in [6] was inactive. Moreover, the result in assay [8] was inactive.

Consider `CCCCCCCCCCOS(=O)(=O)O`, for which the outcome in assay [1], in assay [2], in assay [3], in assay [5] and in assay [6] was inactive.

Consider `Cc1cccc(N(C)C(=S)Oc2ccc3ccccc3c2)c1`, for which the call in assay [1], in assay [2], in assay [3], in assay [4], in assay [6] and in assay [7] was inactive. The outcome in [8] was inactive.

Consider `CC1=Nc2ccc3ccccc3c2C1(C)C`, for which the call in assay [1], in assay [2], in assay [3], in assay [4], in assay [6] and in assay [7] was inactive. Also, the result in assay [8] was inactive.

`O=C1CCCCCCCCCCCCCCCO1`: the compound was classed as inactive in [1], in assay [2], in [3], in [4], in [6] and in assay [7]. In assay [8], the result was inactive.

Regarding `OC1CCCCCCCCCCC1`, the call in assay [1], in assay [2], in assay [3], in assay [4], in assay [6] and in [7] was inactive. Besides, the result in assay [8] and in assay [9] was inactive.

Take `O=[N+]([O-])C1(Br)COCOC1`: the compound was classed as inactive in [1], in [2], in assay [3], in assay [4], in assay [5] and in assay [6]. In addition, the outcome in assay [8] was inactive.

Turning to `Cc1oncc1C(=O)Nc1ccc(C(F)(F)F)cc1`, the result in assay [1], in assay [2], in assay [3], in [4], in assay [6] and in assay [7] was inactive.

Take `CC(C)c1ccc2c(c1)CC[C@H]1[C@](C)(CN)CCC[C@]21C`: the concentration at half-maximal activity (AC50) in assay [1] was 42.6 µM (active); in [2] it was 47.1 µM (active); in assay [3], 32.3 µM (active); in assay [4], 72.5 µM (active); in assay [6] it was 78.5 µM (active); in [7] it was 63.5 µM (active). In addition, the AC50 in assay [8] is 85.8 µM (active).

In the case of `CCCC(=O)OCc1ccccc1`, the compound was classed as inactive in [1], in assay [2], in assay [3], in [4], in [7] and in assay [8].

For `CCCCCCCCCCCSCC(=O)O`, the AC50 in [1] was 62 µM (active); in [2], 83.3 µM (active); in assay [6], 83.5 µM (active); in [7] it was 74 µM (active); in [8], 86.7 µM (active). The result in assay [3] and in [4] was inactive.

Consider `O=C(Nc1ccccc1)c1ccccc1O`, for which the result in assay [1], in [3], in [4], in assay [6], in [7] and in assay [8] was inactive. Besides, the concentration at half-maximal activity (AC50) in assay [2] is 57 µM (active).

(Values after PubChem BioAssay (EPA / NIEHS).)
